Results as given in PubChem BioAssay (EPA / NIEHS).
Where “and” joins values, the source holds several entries; their conditions need not be identical. Equal entries are not always repeated. Inconclusive results are not listed. Calls of active or inactive are those of the source. How the source made its calls, unless noted: active means hit-call score of the fitted dose curve at least 0.9, where 1 is the maximum; inconclusive means response in the unintended direction; inactive means score below 0.9.

What was measured:
[1] = read-out: Broad substrate specificity ATP-binding cassette transporter ABCG2 (Homo sapiens) (UniProt Q9UNQ0); assay: CLD_ABCG2_6hr: CellzDirect (CLD) Gene Expression Assay for ABC Transporter (ABCG2) at 6 hours (AID 2283660)
Method in brief: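 Primary human hepatocytes dosed daily with chemicals at multiple concentrations (0.2% DMSO vehicle), harvested 6 h after dosing. ABCG2 mRNA induction read by quantitative nuclease protection assay (qNPA) chemiluminescence; gain of signal fitted against DMSO baseline.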

[2] = read-out: xenobiotic metabolism (CYP1A1), CYP1A1 (gene 1543); assay: CLD_CYP1A1_6hr: CellzDirect (CLD) Gene Expression Assay for xenobiotic metabolism (CYP1A1) at 6 hours (AID 2283661);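 on AC50: potency for transcript induction above DMSO vehicle baseline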
Method in brief: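 Primary human hepatocytes from two donors, compound versus 0.2% DMSO vehicle. CYP1A1 mRNA measured 6 h after dosing by quantitative nuclease protection assay with chemiluminescent read-out; induction fitted relative to DMSO, cytotoxicity flagged by microscopy.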

[3] = read-out: xenobiotic metabolism (CYP1A2), CYP1A2 (gene 1544); assay: CLD_CYP1A2_6hr: CellzDirect (CLD) Gene Expression Assay for xenobiotic metabolism (CYP1A2) at 6 hours (AID 2283663);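 on AC50: potency is for induction meaning a rise in mRNA above DMSO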
Method in brief: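 Primary human hepatocytes from two donor preparations, dosed daily with multiple concentrations in 0.2% DMSO and harvested at 6 h. CYP1A2 mRNA induction measured by chemiluminescent qNPA, gain of signal fitted against DMSO; cytotoxicity flagged morphologically.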

[4] = Tanguay_ZF_120hpf_TR_legacy: (Legacy) Oregon State University Tanguay Lab 120 Hour Post-fertilization zebrafish Assay for Touch Response (AID 2283667)
Method in brief: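 5D WT embryos; static exposure to 120 hpf, 28C, sealed/dark; DMSO 0.64% v/v final. TR scored present/absent; dead embryos excluded. Pos ctrl 5uM trimethyltin chloride.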

[5] = read-out: organic anion transporter (SLCO1B1), SLCO1B1 (gene 10599); assay: CLD_SLCO1B1_6hr: CellzDirect (CLD) Gene Expression Assay for organic anion transporter (SLCO1B1) at 6 hours (AID 2283668);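 further: active means mRNA induction above DMSO baseline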
Method in brief: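 Primary human hepatocytes dosed daily with test chemicals (multiple concentrations) in 0.2% DMSO vehicle; harvested at 6 h. SLCO1B1 mRNA quantified by qNPA chemiluminescence, fitted as gain-of-signal versus DMSO; cytotoxicity from phase-contrast morphology flagged alongside.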

[6] = read-out: ABC Transporter (ABCB11), ABCB11 (gene 8647); assay: CLD_ABCB11_6hr: CellzDirect (CLD) Gene Expression Assay for ABC Transporter (ABCB11) at 6 hours (AID 2283675);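 further: hits raise ABCB11 mRNA level so AC50 marks induction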
Method in brief: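 Human primary hepatocytes (two donor preparations) given fresh chemical daily at multiple concentrations, vehicle 0.2% DMSO. ABCB11 mRNA induction measured 6 h after dosing by qNPA chemiluminescence versus DMSO; cytotoxicity annotated from morphology.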

[7] = CCTE_Padilla_ZF_144hpf_TERATOSCORE: (Legacy) CCTE's 144 Hour Post-fertilization zebrafish Assay Teratoscore, Padilla Lab (AID 2283679; active means hit-call score of the fitted dose curve at least 0.9, where 1 is the maximum; inactive means score below 0.9;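 on AC50: zebrafish embryos with chorions exposed by immersion from 6-8 hpf to 5 dpf with daily renewal; teratogenicity score from eye scoring of death hatching and malformations at 144 hpf; higher score means more developmental defects relative to DMSO baseline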)
Method in brief: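 Larvae scored by eye at 144 hpf for death, hatching and malformations after a day in clean Hanks'. Before that, daily-renewed exposure at 80 uM (0.4% DMSO, 26C) from roughly 6-8 hpf through 5 dpf, 4 embryos per chemical.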

[8] = read-out: solute carrier (SLC10A1), SLC10A1 (gene 6554); assay: LTEA_HepaRG_SLC10A1: Life Technologies and Expression Analysis (LTEA) Assay for solute carrier (SLC10A1) using HepaRG (AID 2283657; active means hit-call score of the fitted dose curve at least 0.9, where 1 is the maximum; inactive means score below 0.9); settings: mRNA level, 48 h; actives raise or lower the signal
Method in brief: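 Transcript levels were measured by qRT-PCR after human HepaRG cells received test chemical for 48 hours, up to 100 uM in half-log dilutions. Values come from bidirectional concentration-response fitting relative to 0.5% DMSO vehicle.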

[9] = read-out: matrix metalloproteinase-1 (MMP1), MMP1 (gene 4312); assay: LTEA_HepaRG_MMP1: Life Technologies and Expression Analysis (LTEA) Assay for matrix metalloproteinase-1 (MMP1) using HepaRG (AID 2283658; active means hit-call score of the fitted dose curve at least 0.9, where 1 is the maximum; inactive means score below 0.9); settings: mRNA level, 48 h; actives raise or lower the signal
Method in brief: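 HepaRG, ~100,000 cells/well, 48 h pre-culture; serum-free induction medium; test chemical 8 conc (max 100 uM, half-log), duplicate, 48 h; 0.5% DMSO; qRT-PCR MMP1, housekeeping-normalized; gain/loss fit vs DMSO.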

[10] = read-out: sulfotransferase (SULT2A), SULT2A1 (gene 6822); assay: CLD_SULT2A_6hr: CellzDirect (CLD) Gene Expression Assay for sulfotransferase (SULT2A) at 6 hours (AID 2283669);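 further: hits raise transcript level above the DMSO vehicle baseline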
Method in brief: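 Primary human hepatocytes from two donor preparations were dosed daily with chemicals or 0.2% DMSO and harvested at 6 h. Transcript induction read by qNPA chemiluminescence, fitted for gain of signal relative to DMSO; morphology-based cytotoxicity annotated.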

[11] = read-out: Cytochrome P450 (CYP24A1_1), CYP24A1 (gene 1591); assay: LTEA_HepaRG_CYP24A1_1: Life Technologies and Expression Analysis (LTEA) Assay for Cytochrome P450 (CYP24A1_1) using HepaRG (AID 2283671; active means hit-call score of the fitted dose curve at least 0.9, where 1 is the maximum; inactive means score below 0.9); settings: mRNA level, 48 h; actives raise or lower the signal
Method in brief: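 In this test, gene induction or suppression of CYP24A1 in human HepaRG liver cells is measured by qRT-PCR after 48 h chemical treatment (eight concentrations, maximum 100 uM). Values are fitted bidirectionally relative to DMSO.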

[12] = read-out: xenobiotic metabolism (CYP1A1), CYP1A1 (gene 1543); assay: CLD_CYP1A1_24hr: CellzDirect (CLD) Gene Expression Assay for xenobiotic metabolism (CYP1A1) at 24 hours (AID 2283673);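 further: CYP1A1 mRNA level by quantitative nuclease protection with chemiluminescence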
Method in brief: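 Primary human hepatocytes dosed daily with fresh solutions in 0.2% DMSO vehicle. mRNA measured at 24 h by quantitative nuclease protection assay with chemiluminescence; gain-of-signal fit versus DMSO, with morphology-based cytotoxicity flags.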

[13] = read-out: ABC Transporter (ABCB1), ABCB1 (gene 5243); assay: CLD_ABCB1_6hr: CellzDirect (CLD) Gene Expression Assay for ABC Transporter (ABCB1) at 6 hours (AID 2283659);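 further: hits raise ABCB1 transcript above the DMSO vehicle baseline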
Method in brief: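 Primary human hepatocytes (two donor preparations) dosed daily for two days with chemicals at multiple concentrations, 0.2% DMSO vehicle; harvested 6 h post-dose. ABCB1 mRNA induction quantified by qNPA chemiluminescence; gain-of-signal fitted versus DMSO.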

[14] = system: Thyroperoxidase (TPO), gene 54314; assay: CCTE_Simmons_AUR_rTPO: CCTE's Amplex UltraRed Assay for Thyroperoxidase (TPO) Inhibition, Simmons Lab (AID 2283662);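 on AC50: potency for loss of signal meaning inhibition of peroxidase activity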
Method in brief: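 Endpoint is decreased Amplex UltraRed fluorescence after a 30-min, 37C reaction of rat thyroid microsomes with 300 uM H2O2. Eight test concentrations (5 nM–87.5 uM final) in 0.5% DMSO, three biological replicates each.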

[15] = CCTE_Simmons_CellTiterGLO_HEK293T: Viability Assessment in CCTE's Assays for Thyroperoxidase (TPO) Inhibition, Simmons Lab (AID 2283665);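 on AC50: cells exposed to compound for 24 h before readout; actives reduce ATP signal below DMSO vehicle meaning cytotoxicity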
Method in brief: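 Cytotoxicity counter-screen: human HEK293T cells in low-serum (1% FBS) medium receive test chemical, 5 nM to 87.5 uM final, for 24 h; ATP is quantified by luciferase luminescence.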

[16] = read-out: Cytochrome P450 2B6 (Homo sapiens) (UniProt P20813); assay: CLD_CYP2B6_6hr: CellzDirect (CLD) Gene Expression Assay for xenobiotic metabolism (CYP2B6) at 6 hours (AID 2283677);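 further: actives raise CYP2B6 transcript above DMSO baseline so AC50 marks an inducer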
Method in brief: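 Primary human hepatocytes dosed with chemicals at multiple concentrations, vehicle 0.2% DMSO; CYP2B6 mRNA induction measured 6 h after dosing by quantitative nuclease protection assay with chemiluminescence, gain of signal fitted relative to DMSO.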

[17] = read-out: Cytochrome P450 3A4 (Homo sapiens) (UniProt P08684); assay: CLD_CYP3A4_6hr: CellzDirect (CLD) Gene Expression Assay for xenobiotic metabolism (CYP3A4) at 6 hours (AID 2283680)
Method in brief: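 Primary human hepatocytes (two donor preparations) dosed; CYP3A4 mRNA harvested at 6 h and quantified by qNPA chemiluminescence. Gain of signal fitted against 0.2% DMSO vehicle; cytotoxicity flagged by phase-contrast morphology.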

[18] = CLD_ACTIN_6hr: CellzDirect (CLD) Gene Expression Assay for Baseline Control (Actin) at 6 hours (AID 2283676);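 further: active means increased actin mRNA relative to DMSO vehicle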
Method in brief: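 Primary human hepatocytes dosed with fresh chemical solutions (vehicle 0.2% DMSO), harvested at 6 h. Actin mRNA quantified by quantitative nuclease protection assay with chemiluminescent read-out, as background control relative to DMSO.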

[19] = read-out: glucuronosyltransferase (UGT1A1), UGT1A1 (gene 54658); assay: CLD_UGT1A1_6hr: CellzDirect (CLD) Gene Expression Assay for glucuronosyltransferase (UGT1A1) at 6 hours (AID 2283672)
Method in brief: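 Primary human hepatocytes from two donor preparations, dosed with fresh solutions in 0.2% DMSO, harvested at 6 h. UGT1A1 mRNA measured by qNPA chemiluminescence; induction fitted upward versus DMSO.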

Measured: AC50

Broad substrate specificity ATP-binding cassette transporter ABCG2 (Homo sapiens), sequence (Q9UNQ0 whole entry, looked up): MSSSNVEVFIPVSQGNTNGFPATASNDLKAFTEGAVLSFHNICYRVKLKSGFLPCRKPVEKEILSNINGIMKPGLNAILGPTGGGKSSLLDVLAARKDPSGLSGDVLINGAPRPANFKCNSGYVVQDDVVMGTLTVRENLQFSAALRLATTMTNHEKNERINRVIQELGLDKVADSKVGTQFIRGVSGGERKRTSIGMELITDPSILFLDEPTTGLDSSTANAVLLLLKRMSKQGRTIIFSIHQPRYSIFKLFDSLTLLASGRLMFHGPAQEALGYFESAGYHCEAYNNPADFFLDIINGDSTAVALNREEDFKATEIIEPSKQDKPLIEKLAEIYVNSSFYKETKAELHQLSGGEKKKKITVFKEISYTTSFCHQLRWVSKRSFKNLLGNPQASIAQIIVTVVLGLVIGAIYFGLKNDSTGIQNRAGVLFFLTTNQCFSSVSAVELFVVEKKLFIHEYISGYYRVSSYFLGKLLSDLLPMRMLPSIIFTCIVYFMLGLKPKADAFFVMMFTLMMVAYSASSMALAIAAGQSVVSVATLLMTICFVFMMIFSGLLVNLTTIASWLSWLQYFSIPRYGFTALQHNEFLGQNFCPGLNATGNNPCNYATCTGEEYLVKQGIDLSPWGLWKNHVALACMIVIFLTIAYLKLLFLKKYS
Cytochrome P450 3A4 (Homo sapiens), sequence (P08684 whole entry, looked up): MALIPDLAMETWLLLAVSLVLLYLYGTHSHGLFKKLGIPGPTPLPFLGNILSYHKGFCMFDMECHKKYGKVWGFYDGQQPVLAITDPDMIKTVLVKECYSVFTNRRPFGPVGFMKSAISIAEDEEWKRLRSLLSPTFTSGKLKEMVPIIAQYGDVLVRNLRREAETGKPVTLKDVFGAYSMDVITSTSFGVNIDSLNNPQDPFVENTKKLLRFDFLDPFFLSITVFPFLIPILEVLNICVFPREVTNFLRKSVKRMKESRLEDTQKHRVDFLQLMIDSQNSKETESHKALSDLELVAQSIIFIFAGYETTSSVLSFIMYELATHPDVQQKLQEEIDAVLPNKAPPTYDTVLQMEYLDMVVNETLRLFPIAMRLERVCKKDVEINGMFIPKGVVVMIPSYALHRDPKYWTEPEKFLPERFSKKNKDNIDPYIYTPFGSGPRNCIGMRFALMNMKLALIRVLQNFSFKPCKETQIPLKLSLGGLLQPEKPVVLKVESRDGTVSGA

Nc1c(Cl)c(F)nc(OCC(=O)O)c1Cl
inactive: [1] | [2] | [3] | [4] | [5] | [6] | [7]

CCC(C)n1c(=O)[nH]c(C)c(Br)c1=O (centres undefined)
active: [8] 21 µM | [2] 7.21 µM | [3] 9.68 µM | [12] 5.45 µM
inactive: [9] | [4] | [10] | [11] | [7]

CC(C)=CC1C(C(=O)OCc2coc(Cc3ccccc3)c2)C1(C)C (centres undefined)
active: [14] 26.8 µM | [15] 32.7 µM | [16] 7.48 µM | [7] 1.71 µM
inactive: [13] | [2] | [4] | [12] | [6] | [17]

CCCCC(O)(Cn1cncn1)c1ccc(Cl)cc1Cl (centres undefined)
active: [2] 0.532 µM | [7] 36.5 µM
inactive: [1] | [3] | [4] | [5] | [18] | [17]

CCOc1nc(C(Cl)(Cl)Cl)ns1
active: [2] 8.85 µM | [15] 82.9 µM and 70.4 µM
inactive: [1] | [14] | [3] | [4] | [10] | [19] | [6] | [18] | [7] | [17]

CCOP(=S)(OCC)Oc1nc(Cl)n(C(C)C)n1
inactive: [9] | [1] | [15] | [4] | [10] | [11] | [6]
active: [8] 30.4 µM | [2] 2.55 µM | [14] 31.2 µM | [3] 2.78 µM | [12] 2.18 µM | [7] 57.2 µM | [17] 0.466 µM

Clc1nc(Cl)nc(Nc2ccccc2Cl)n1
inactive: [1] | [2] | [3] | [4] | [5] | [19] | [12] | [6] | [18] | [16] | [17]
active: [14] 6.29 µM | [15] 83.1 µM | [7] 52 µM

CC(C)Oc1cccc(NC(=O)c2ccccc2C(F)(F)F)c1
active: [8] 74 µM | [2] 3 µM | [12] 20 µM | [7] 15.9 µM
inactive: [9] | [13] | [3] | [4] | [11] | [17]

CCOc1nc(F)cc2nc(S(=O)(=O)Nc3c(Cl)cccc3Cl)nn12
inactive: [1] | [2] | [3] | [15] | [4] | [5] | [10] | [6] | [7] | [17]
active: [14] 26.5 µM

CC1(C)CON(Cc2ccccc2Cl)C1=O
inactive: [1] | [2] | [3] | [4] | [10] | [19] | [6] | [18] | [7]
active: [17] 1.89 µM

CC(C)C1(C)N=C(c2ncccc2C(=O)O)NC1=O (centres undefined)
active: [2] 1.9 µM | [3] 1.89 µM
inactive: [13] | [1] | [4] | [5] | [7]

CN=C=S
inactive: [8] | [9] | [1] | [2] | [4] | [5] | [10] | [11] | [12] | [6] | [18]
active: [7] 2.93 µM

CCNP(=S)(OC)O/C(C)=C/C(=O)OC(C)C (centres undefined)
active: [2] 3.37 µM | [3] 3.56 µM | [7] 40.6 µM | [17] 1.9 µM
inactive: [13] | [14] | [4] | [10] | [6] | [18]

CCCCC(C#N)(Cn1cncn1)c1ccc(Cl)cc1 (centres undefined)
inactive: [9] | [13] | [3] | [5] | [10] | [11] | [18]
active: [8] 83.9 µM | [2] 3.97 µM | [4] 50.7 µM | [16] 2.77 µM | [7] 62.6 µM | [17] 2.99 µM

CCOc1cc(C(C)(C)C)ccc1C1COC(c2c(F)cccc2F)=N1 (centres undefined)
active: [7] 1.9 µM | [17] 4.26 µM
inactive: [1] | [2] | [3] | [4] | [10] | [19] | [6]

CCOP(=O)(OCC)Oc1nc(Cl)c(Cl)cc1Cl
active: [2] 3.92 µM | [14] 29 µM | [3] 5.84 µM | [15] 81.5 µM | [7] 0.485 µM | [17] 9.77 µM
inactive: [1] | [4] | [5] | [10] | [12] | [6] | [18]
